This note sets out measurements from PubChem BioAssay AID504329 (Southern Research Specialized Biocontainment Screening …, 2011).

The structures appear in SMILES notation. Several values for one entry are separate records, joined by “and”; a condition that tells them apart may be missing. Identical values can stand only once. Hit rate of the full screen: of about 340,000 compounds, about 1,000 (0.29%) were called active. Cut-off read from the data, not from the text of the source: inconclusive = inhibition above about 27% without an active follow-up result; inactive = below that. These entries were drawn from the full list. Entries with a potency or affinity are not part of this list.

A short description of this assay: NS1A inhibition, H1N1 influenza, cell based functional assay (AID 504329). Conditions: percent inhibition, at 12.5 µM, active compounds read high.
Broadly, the inhibition is the change of the read-out against control, counted positive when it falls. As for `Cc1ccc2c(c1)oc(=O)n2CC(=O)c1ccccc1`, the inhibition was -20.6% (inactive).

`CCOC(=O)CC1CCCCN1C(=O)c1ccc2nc(CCOC)oc2c1` (stereo unspecified): the inhibition is 1.79% (inactive).

Turning to `CCN1CCN(Cc2nc3cc(NC(=O)COc4ccc([N+](=O)[O-])cc4)ccc3n2C)CC1`, the inhibition is 0.32% (inactive). The figure for `CC(=O)c1ccc(N(CC(=O)NCC2CCCO2)C(=O)CCC(=O)Nc2cc(C)on2)cc1` (stereo unspecified) is -8.06% (inactive); for `Cc1cccn2c(=O)c(C(=O)NC3CCCCC3)c(O)nc12` it is 5.08% (inactive); for `CCOC(=O)C1CCCN(C(=O)/C=C/c2ccc(Cl)cc2)C1` (stereo unspecified) it is -12.8% (inactive).

In the case of `O=C(O)C1C2C=CC(C2)C1C(=O)Nc1ccc(Cl)c(Cl)c1` (stereo unspecified), the inhibition was 1.34% (inactive). Under `Oc1ccccc1C=NNC(=S)NN=Cc1ccccc1O` stands 16.5% (inactive). With `NC(=S)N/N=C/c1ccccc1`, the inhibition is -0.87% (inactive). Take `COC(=O)c1cccc(/C=N/NC(N)=S)c1O`: the inhibition was -14.3% (inactive). `NC(=S)N/N=C/c1cccc(/C=N/NC(N)=S)c1`: the inhibition is -0.05% (inactive).

As for `Cc1ccc(NC(=O)c2cc(S(=O)(=O)N3CCCC3)cn2C)cc1`, the inhibition is 2.93% (inactive). As to `COc1cccc(S(=O)(=O)Nc2ccc(C(=O)N3CCN(C(=O)c4ccco4)CC3)cc2)c1`, the inhibition was 5.1% (inactive). In the case of `COC(=O)C=CC(=NNc1ccccc1)c1ccccc1`, the inhibition is 3.06% (inactive).

As to `Cc1nn(Cc2ccc(Cl)cc2)c(C)c1NC(=O)CCCn1nc(C)c([N+](=O)[O-])c1C`, the inhibition was 10.9% (inactive).

Take `Oc1c(CN2CCN(c3ccccc3)CC2)cc(Br)c2cccnc12`: the inhibition is 14.4% (inactive). Under `O=C(c1ccc(Cl)cc1)C1CCCN(Cc2cccc3cccnc23)C1` (stereo unspecified) stands -0.71% (inactive); under `O=C(O)c1ccc2cccnc2c1O`, -0.15% (inactive); under `Oc1c(Br)cc(Br)c2cccnc12`, -9.24% (inactive). Turning to `CC(C(=O)NC1CCCCCC1)N(c1ccccc1)S(C)(=O)=O` (stereo unspecified), the inhibition is 7.2% (inactive). Under `CC1(C)Cc2cccc(Oc3ccc(S(=O)(=O)N4CCCC4)cn3)c2O1` stands 6.74% (inactive); under `CC(C)(CNC(=O)C1CCCN1C(=O)c1cccs1)N1CCOCC1` (stereo unspecified), -1% (inactive). Under `O=C(c1cc(-c2ccc(Cl)cc2)n[nH]1)N1CCc2ccccc2C1` stands -1.28% (inactive); under `COc1ccccc1C(=O)NC(=O)COC(=O)c1cnc(C)cn1`, 1.58% (inactive). Turning to `CCc1cccc(CC)c1NC(=S)NCCc1ccc(O)c(O)c1`, the inhibition was 9.59% (inactive). Under `CCN1/C(=C/c2ccc3cc(C)ccc3[n+]2CC)Sc2ccc3sccc3c21` stands -14% (inactive); under `CCN1C(=C(C#N)C#N)C=Cc2ccccc21`, -6.42% (inactive); under `CCN1/C(=C/c2ccc3ccccc3[n+]2CCCS(=O)(=O)[O-])C=Cc2cc(C)ccc21`, 19.6% (inactive). The figure for `CCN1/C(=C\c2ccc3cc(C)ccc3[n+]2CC)Sc2cc(C)c(C)cc21` is 25.6% (inactive); for `CCN1/C(=C/c2ccc3cc(C)ccc3[n+]2CC)Sc2ccccc21` it is 21% (inactive). The figure for `CCN1/C(=C/c2ccc3cc(C)ccc3[n+]2CC)Sc2cc(C)c(C)cc21` is 28.7% (inactive); for `CC(=O)N(C)C(c1ccc(N(C)C)cc1)c1nnnn1-c1c(C)cccc1C` (stereo unspecified) it is 3.51% (inactive). As to `CCCC(=O)Nc1nnc(S(=O)(=O)N(CC(C)C)c2ccccc2)s1`, the inhibition is -2.29% (inactive). Turning to `CCN(CC)C(=O)[C@H]1C[C@H](CC(=O)NCCc2ccccn2)C(=O)N2CCc3c([nH]c4ccc(Cl)cc34)[C@]12C`, the inhibition was 15.9% (inactive). Regarding `O=C(CCC1CCCN(c2ncccn2)C1)NCc1ccccc1F` (stereo unspecified), the inhibition was -9.11% (inactive).

Take `O=C1OCc2cc(NC(=O)C34CC5CC(CC(C5)C3)C4)ccc21`: the inhibition was 1.32% (inactive). `Nc1ccc2c(c1)C(=O)c1ccc(Cl)cc1-2`: the inhibition is -15.2% (inactive). Regarding `O=C(O)c1cccc2c1-c1ccc(Cl)cc1C2=O`, the inhibition was -19.9% (inactive). The figure for `CC1CC(=O)c2c(cc3c(-c4c(O)cc(O)c5c(O)c6c(cc45)OC(C)CC6=O)c(O)cc(O)c3c2O)O1` (stereo unspecified) is 24.8% (inactive).

Take `C[C@@H]1Cc2c(O)c(O)cc(O)c2C(=O)O1`: the inhibition was 3.88% (inactive). The figure for `O=C(CSc1nnc(-c2ccco2)n1CC1CCCO1)NC1CCCC1` (stereo unspecified) is 20.3% (inactive); for `CCOc1ccc(N=Nc2ccc(O)c3ncccc23)cc1` it is 4% (inactive). Under `CCOc1ccc2[nH]c3ncccc3c(=O)c2c1` stands 3.05% (inactive); under `O=C(Nc1cccc(O)c1)c1ccc([N+](=O)[O-])cc1Cl`, -2.66% (inactive). Under `O=C(Nc1ccc([N+](=O)[O-])cc1Cl)c1cc(Cl)ccc1O` stands 8.63% (inactive).

As for `Cc1cccc(NS(=O)(=O)c2csc(C(N)=O)c2)c1`, the inhibition was 14.1% (inactive).

For `Cc1cccc(OCCCC(=O)NNC(=O)c2ccc(F)cc2)c1`, the inhibition is -5.91% (inactive). The figure for `COc1ccc(N=Nc2ccc(N)nc2N)cc1` is 20.4% (inactive); for `COc1cc(N=Nc2ccc(C(=O)N(C)C)cc2)c(C)cc1N` it is 11.5% (inactive); for `Cn1c(Cn2c(=O)sc3ccccc32)nnc1SCC(=O)NCCc1ccccc1` it is 1.01% (inactive).

As to `CN(C)c1ccc(N=Nc2ccccc2C(=O)OCC(=O)N(C)C2CCCCC2)cc1`, the inhibition was 10.8% (inactive). As for `CN(C)c1ccc(N=Nc2ccccc2C(=O)OCC(=O)N2CCCCCC2)cc1`, the inhibition is 28.4% (inactive).

In the case of `CN(C)c1ccc(N=Nc2ccccc2C(=O)OCC(=O)NCC2CCCCC2)cc1`, the inhibition is 8.64% (inactive).

As to `CN(C)c1ccc(N=Nc2ccccc2C(=O)OCC(=O)N2CCCC2)cc1`, the inhibition was 22.2% (inactive).

On to `CC(=O)c1ccc(NC(=O)COC(=O)c2ccccc2N=Nc2ccc(N(C)C)cc2)cc1`, for which the inhibition is 17.2% (inactive). The figure for `CN(C)c1ccc(N=Nc2ccccc2C(=O)OCC(=O)Nc2ccccc2C(F)(F)F)cc1` is 28.2% (inactive).

As for `COC(=O)c1cc(C(=O)OCC(=O)NC2CCS(=O)(=O)C2)cc([N+](=O)[O-])c1` (stereo unspecified), the inhibition was 6.69% (inactive). Under `O=C(CCC1CCCN(C(=O)c2ccoc2)C1)NCc1ccccc1F` (stereo unspecified) stands -1.5% (inactive); under `COc1ccccc1NC(=O)Nc1nc(CC(=O)Nc2ccc(OC)c(OC)c2)cs1`, -0.35% (inactive).

Take `COc1ccccc1NC(=O)Nc1nc(CC(=O)Nc2ccc(F)cc2)cs1`: the inhibition was -9.19% (inactive). Under `O=C(Cn1nnc(-c2ccccc2F)n1)Nc1ccc2c(c1)OCCO2` stands -0.7% (inactive); under `C[C@H](NC(=O)c1nc[nH]c1C(=O)N1CCc2ccccc2C1)c1ccccc1`, -11.5% (inactive); under `O=C(COc1ccc(Cl)cc1)N/N=C/c1cccc2cccnc12`, 2.4% (inactive). With `O=C(N/N=C/c1cccc2cccnc12)c1ccccc1O`, the inhibition is 0.6% (inactive). Under `CCOc1ccccc1C=NNC(=O)c1cccc2ccccc12` stands -22.3% (inactive). Under `COc1ccc(C(=O)N/N=C/c2ccc3cccc(O)c3n2)cc1` stands -2.2% (inactive). The figure for `COc1ccc(C(=O)N/N=C/c2cccnc2)cc1` is -5.94% (inactive). With `CCOc1ccc(C(=O)Nc2cccc3cccnc23)cc1`, the inhibition is -4.15% (inactive). Regarding `CCN(CC)CCNC(=O)/C(=C/c1cn(C)c2ccccc12)NC(=O)c1ccc(OC)c(OC)c1`, the inhibition was -22.9% (inactive). Under `COC(=O)Cc1[nH]nc2c1C(c1cccc(OC)c1OC)C(C#N)=C(N)O2` (stereo unspecified) stands -3.61% (inactive); under `CN(c1ccccc1)S(=O)(=O)CS(=O)(=O)N(C)c1ccccc1`, -0.79% (inactive).

For `COc1ccccc1CNC(=O)CCCn1nc(C)n2ccnc2c1=O`, the inhibition was -0.77% (inactive). For the compound `CCCOc1ccc(N2CC(C(=O)Nc3ccc(N4CCOCC4)cc3)CC2=O)cc1` (stereo unspecified), the inhibition is -0.783% (inactive). Under `CCCC(C)C(=O)Nc1cccc(NC(C)=O)c1` (stereo unspecified) stands -2.06% (inactive); under `COc1ccccc1CNC(=O)COC(=O)c1cccc(-n2cnnn2)c1`, -6.66% (inactive); under `Cc1ccc(NC(=O)C2CCCN2C(=O)OCc2ccccc2)c(O)c1` (stereo unspecified), 0.49% (inactive). Regarding `COc1cc(/C=C2\SC(c3ccc(C)cc3)=NC2=O)cc(OC)c1O`, the inhibition was 17.9% (inactive). Take `COc1cc(/C=C2\SC(N)=NC2=O)cc(Cl)c1O`: the inhibition was 4.85% (inactive). With `O=C(CCN1C(=O)c2ccccc2C1=O)NCc1ccccc1`, the inhibition is 5.94% (inactive). Under `CCN(CC)c1ccc(SS(=O)(=O)O)cc1` stands -7.03% (inactive) and 0.65% (inactive); under `CCN(CC)c1ccc(NC(=O)Nc2ccc(C(C)=O)cc2)cc1`, 7.64% (inactive); under `CCN(CC)c1ccc(C(=O)O)cc1`, 15.6% (inactive). Regarding `CCN(CC)c1ccccc1`, the inhibition was -3.57% (inactive). The figure for `CCN(CC)c1ccc(/C=C2\C(=O)c3ccc(C(=O)O)cc3C2=O)cc1` is 20.7% (inactive). Under `CCN(CC)c1ccc(C(=S)NCc2ccccc2)cc1` stands -0.32% (inactive). Under `COC(=O)C1=C(C)N(CCCC(=O)O)C(=O)NC1c1ccccc1OS(=O)(=O)c1ccc([N+](=O)[O-])cc1` (stereo unspecified) stands 13.1% (inactive). Turning to `Cc1cc(C)cc(NC(=O)COC(=O)CCc2ccc(S(=O)(=O)N3CCOCC3)cc2)c1`, the inhibition was 3.45% (inactive). `Cc1cccc2cc(C#N)c(SCC(=O)Nc3ccccc3N3CCOCC3)nc12`: the inhibition is -15.7% (inactive).

Turning to `Cc1ccc([N+](=O)[O-])cc1S(=O)(=O)Nc1ccc(-c2ccc(N3CCOCC3)nn2)cc1`, the inhibition was -3.07% (inactive). Under `COC(CNC(=O)c1coc2nc3ccccc3nc12)OC` stands 17% (inactive); under `COCCCNC(=O)c1ccc2c3c(onc13)-c1ccccc1C2=O`, 17.2% (inactive). The figure for `CCOC(=O)N1CCN(C(=O)c2cn(CC)c3ccc(S(=O)(=O)N4CCC(C)CC4)cc3c2=O)CC1` is -9.88% (inactive). For `C/C(CC(=O)Nc1ccccn1)=N\NC(=O)c1cnccn1`, the inhibition is -7.52% (inactive).

Take `CCc1ccc(NC(=S)N(Cc2ccccc2)Cc2ccccn2)cc1`: the inhibition is 11.1% (inactive). The figure for `O=C(NN=C(c1ccccc1)c1ccccn1)c1ccccc1` is -14.3% (inactive). With `CCOc1ccc(C(=O)N/N=C(\c2ccccc2)c2ccccn2)cc1`, the inhibition was -0.16% (inactive).
